Results as given in ChEMBL document CHEMBL4513216, “Probing the Open Global Health Chemical Diversity Library for Multistage-Active Starting Points for Next-Generation Antimalarials” (ACS Infect Dis, 2020).
Among all 69,000 compounds or so, about 8,600 (12%) showed an effect of 50% or more. What follows is part of a selection rich in strong results, with near analogues and random picks from the rest.

system: Plasmodium berghei; test: Screen against P. berghei liver stage (PbLuc), transformed with Luciferase, at 10uM; type: functional, HepG2; conditions: tested at 10 uM

SMILES | INHIBITION [%]
COc1c(Cl)cccc1NCc1csc(C)n1 | -1.37
COc1cccc(CN2CCN(c3noc(C(C)C)n3)CC2)c1F | -21.8
Cc1noc([C@@H](C)NCc2ccc(F)cc2)c1C(=O)O | -4.82
CCn1nc(C)c(NC(=O)CN(C)C(C)c2nccs2)c1C (stereo not given) | -23.4
Cc1nc(COc2cccc(C#N)c2)no1 | 54.4
COCCN(C)C[C@@H]1CN(C(=O)c2cccc(C(F)(F)F)c2)C[C@@H]1CO | 23.5
CC(C)NC(=O)[C@@]12CCO[C@@H]1CCN(Cc1ccco1)C2 | 60.3
CCc1cnc(N)nc1NCCN1CCCCC1 | 5.14
CCCc1nc(NCCc2ccccc2)c2c(n1)c(C)nn2CC | 43.7
COc1cccc(-c2noc(C3CCN(Cc4ccncc4)C3)n2)c1 (stereo not given) | 78.2
CC(C)Nc1ncnc2c1CCN(Cc1nccn1C)CC2 | 24.9
CC(C(=O)Nc1ccnn1C(C)C)N1CCN(Cc2ccccc2)CC1 (stereo not given) | -8.07
CN(C)Cc1nn(C)c2c1CCN(C(=O)c1cnccn1)C2 | -43.1
CN(C)c1cc(CC(NC(=O)C2CC2)c2ccccc2)nc(C2CC2)n1 (stereo not given) | 37.1
CC(=O)N1CCN(CCNS(=O)(=O)c2ccc(C)c(F)c2)CC1 | -3.95
CCOc1c(Br)cc(/C=C/c2ncc(C(=O)O)s2)cc1OC | -39.3
CCc1cnc(N2CCC3(CC2)CN(c2cccnc2)C(=O)CO3)nc1 | 47.2
CCc1nc(C)c(CN2CCOC(Cc3ccccc3Cl)C2)[nH]1 (stereo not given) | 24.2
COc1ccc(CCN2CCN(C(=O)c3scnc3C)CC2)cc1 | 25.3
CN(Cc1cnc(N)nc1)CC1CCCN(CCc2ccc(Cl)cc2)C1 (stereo not given) | -7.94
CCOCC1CN(c2ccc(C)nn2)Cc2cnn(CC)c21 (stereo not given) | 48.4
O=C(NC1CCOCC1)c1cccc(C2CCCNC2)c1 (stereo not given) | 27.7
Cc1nc(C2CCCN2C(=O)Cc2ccc3c(c2)OCO3)nc(O)c1C (stereo not given) | 22
CN1CCC2(COCc3cnc(N4CCOCC4)nc32)C1 (stereo not given) | 51.3
Cc1nc(CN(C)C2CCN(CCc3ccccn3)C2)no1 (stereo not given) | -41.6
COCc1nc(Cn2c(C)cc(C(F)(F)F)cc2=O)no1 | 32.1
Cc1cnn(C2CCCN(C(=O)c3cc(C4CC4)on3)C2)c1 (stereo not given) | 59

SMILES | INHIBITION [%]
O=C1CC2(CCCC2)CC(=O)N1CCn1cnnc1 | -28.9
N#Cc1ccccc1N1CCCN(CC(=O)Nc2ccccc2Cl)CC1 | 63.7
CCc1cc(=O)n(CC(=O)N2CCCC2)c(-c2ccccc2)n1 | 4.35
Cn1cc(C(=O)Nc2ccc(CC(=O)NCC(F)(F)F)cc2)nn1 | 50.5
CCc1cnc(N)nc1NCCCN1CCCCC1CO (stereo not given) | 6.94
Cc1cccc(CN2C[C@@H]3COC[C@]3(CNC(=O)c3ccno3)C2)n1 | -30
CCS(=O)(=O)CC(=O)NC(c1ccc(F)cc1)C1CCCC1 (stereo not given) | 42.6
O=c1c(Cc2ccccc2)c(O)ccn1Cc1ccco1 | 34
CCN(CC1CCCO1)S(=O)(=O)c1cc(NC(C)=O)ccc1C (stereo not given) | 47.7
O=C(c1c[nH]c(=O)c(Cl)c1)N1C[C@H]2CC[C@@H](C1)N(Cc1ccccc1)C2 | -23.2
O=C(CCOc1ccccc1)N1CCCC(c2ncc[nH]2)C1 (stereo not given) | 52.7
CCN1CCC(NC(=O)CN2CCCC2Cn2cccn2)CC1 (stereo not given) | 19
COc1cc(NC(=O)N(C)CC2CC2)ncn1 | 1.84
Cc1ccc(C)c(CN2CCOC(c3noc(C)n3)C2)c1 (stereo not given) | 8.53
Cc1ccc(CNC(=O)C2=NOC3(CCCNC3)C2)cc1 (stereo not given) | -13.1
CSc1[nH]c(=O)c(C(=O)N2CCCC2c2cccs2)cc1C#N (stereo not given) | 53.3
Cc1nc(C)n(CC2CCCN2Cc2nc(N)c3ccccc3n2)n1 (stereo not given) | 59.7
O=C1N[C@H]2OCCC[C@H]2[C@H](c2ccccc2)N1 | 52.2
O=C(c1cnc(-c2ccco2)s1)N1CCOc2ncccc21 | -40.6
CCOc1ncccc1C(=O)N1CCCC(c2nncn2C)C1 (stereo not given) | -98.8
O=C(NCCC1CCN(CC(F)(F)F)CC1)C1CCCOC1 (stereo not given) | -10.3
COCC1CCCN(C(=O)c2ccccc2NCc2cccnc2)C1 (stereo not given) | 18.9
CSCC(=O)N(C)Cc1ccccc1 | 47.4
COCCOCC(=O)NC1CCN(c2ccccn2)CC1 | 51.3
COCc1nc(C(=O)N2CCCC(n3ccnc3C)C2)cs1 (stereo not given) | -23.9
Cn1ncc2c1C(COCC1CC1)CN(C(=O)c1cscn1)C2 (stereo not given) | 34.6
CC1(C)CNC(=O)c2nc(CCCN3CCCC3)[nH]c2C1 | 83.2

SMILES | INHIBITION [%]
CCCOc1cc(C)ccc1NC(=O)N(C)Cc1cnn(C)c1 | 38.5
Cn1cc(C(=O)N[C@@H]2CN(CC3CCOCC3)[C@@H]3CCCO[C@@H]32)cn1 | -14.4
Cn1ccc(CN2CCC(OCc3ccccc3)CC2)cc1=O | 3.15
Fc1ccc(-c2nc(CNC3CCc4ncnn4C3)cs2)cc1 (stereo not given) | 48.8
Cc1c(C(=O)NCCCS(C)(=O)=O)cccc1-c1ccccn1 | -12.1
Fc1cnc(N2CCCC3(CCN(Cc4ccoc4)C3)C2)nc1 (stereo not given) | 40.4
CCNC(=O)N1CCC2(C1)c1ccccc1S(=O)(=O)N2CCOC (stereo not given) | -1.15
O=C(CCCNc1ncccn1)N1CCCC(n2cncn2)C1 (stereo not given) | 27.6
NS(=O)(=O)CCN(CCc1cccc(F)c1)C1CCCC1 | 36.3
CC(C)CN1CCc2[nH]cnc2C12CCN(C(=O)c1cc[nH]n1)CC2 | 48.5
COc1nc2c(cc1C(=O)N1CC[C@H](CO)[C@@H](O)C1)CCC2 | 61
CC(C)Oc1cccc(CN2CCC(c3n[nH]c4ncccc34)CC2)c1 | 66.5
COCCC(=O)N1CCC(c2ccc3c(NC(C)C)n[nH]c3n2)C1 (stereo not given) | -36.4
CCn1cc(CN2C[C@@H]3CC[C@H]2CN(C(=O)C2CCC2)C3)cn1 | 4.15
Cc1ncc(CN(C)C(=O)Nc2ccc(CN3CCOC3=O)cc2)s1 | 22.5
CCOc1ncccc1NC(=O)c1cccs1 | -10.9
Cc1nc(C)n(CC2CCCN2c2ncnc3ccsc23)n1 (stereo not given) | 27.8
Cc1ccc(NC2(C(=O)NCCCN)CCCC2)cc1 | 53.2
CN(Cc1ccc(F)cc1)S(=O)(=O)N1CCOCC1 | -8.005
COCCN(C)C[C@@H]1CN(C(=O)c2ccc(=O)n(C)c2)C[C@@H]1CO | 57.2
CCS(=O)(=O)Nc1ccc2oc(C)c(C(C)=O)c2c1 | 28.5
CC(=O)Nc1nc(C(=O)N2CCCC(n3cncn3)C2)cs1 (stereo not given) | 67.6
CCc1ccc(CNc2cc(-c3ccoc3C)nn2CCO)o1 | 54.4
COc1c(CNC2CCCOc3ccc(F)cc32)c(C)nn1C (stereo not given) | -63.5
Cc1ccc(NC2(C(=O)N3CCn4cncc4C3)CCCCC2)cc1C | 42.1
O=C(NCc1ccco1)[C@@]12CCO[C@@H]1CCN(c1ncccn1)C2 | 27.6
Cc1nn(C2CCS(=O)(=O)C2)c(O)c1Cc1cccc(Cl)c1 (stereo not given) | 28.5

SMILES | INHIBITION [%]
CC(NC(=O)c1ccnc(C2CC2)n1)C1(N2CCOCC2)CCCC1 (stereo not given) | -20.3
CC[C@@H](Cn1ncc2ccccc2c1=O)NC(=O)c1ccco1 | 34.1
CS(=O)(=O)c1cccc(C(=O)NCC2Cc3ccccc3O2)c1 (stereo not given) | 9.06
Cc1nc(-c2ccc(CO)cc2)cc(C2CCNCC2)n1 | 23.9
c1ccc(Cn2ccnc2CN2CCCC2c2noc(C3CC3)n2)cc1 (stereo not given) | 18.6
c1ccc(CNC2CCc3ncnn3C2)nc1 (stereo not given) | -0.847
O=C(c1ccoc1)N1CC[C@@H]2[C@@H](CC1)OCCN2c1cccnc1 | 45.8
c1cncc(-c2noc(CNC3CCCN(c4cccnn4)C3)n2)c1 (stereo not given) | 8.66
CCSc1ncc(CN2CC[C@@](O)(COC)C(C)(C)C2)cn1 | 43.5
CNc1nc(CNC(=O)Nc2ccc(OC)cc2C)cs1 | 21.5
COc1ccccc1C(=O)NS(=O)(=O)c1cccc(C#N)c1 | 25.1
Cc1ccc(C(=O)Nc2cc(C(N)=O)ccc2CN(C)C)cc1Cl | 16.4
O=C(c1n[nH]c(=O)c2ccccc12)N1CCCC1Cn1cccn1 (stereo not given) | 45.9
CSCCC(NC(N)=O)C(=O)Nc1ccc(-n2cccn2)nc1 (stereo not given) | 1.79
Cc1ccccc1C(C)NC(=O)c1ccc(=O)n(C)c1 (stereo not given) | 25.5
CNC(=O)NC(=O)CCN1CCCC1c1nc(C2CCCCC2)co1 (stereo not given) | -11.3
CCN(CC1CCOC1)C(=O)c1cn2ccc(C)cc2n1 (stereo not given) | 30.5
O=C(NC1CCN(c2ncccn2)CC1)c1cc2c(cc1O)CCCC2 | 55
FC(F)(F)CCc1ccnc(NC2CCC(n3cnnc3)CC2)n1 (stereo not given) | 32.3
CCOC(=O)[C@@H]1[C@@H](c2ccccc2)CN2CCN(C(=O)C3CC3)C[C@H]12 | 12.4
CC(NC(=O)COCC(F)(F)F)c1nnc2n1CCCCC2 (stereo not given) | -27.8
COc1ccc(CCNC(=O)C(C)Nc2cccc(C)c2C)cc1 (stereo not given) | 20.9
Cc1nn(C)c2nc(N(Cc3ccccn3)CC3CCCO3)sc12 (stereo not given) | 3.17
CC(c1nc(C2CC2)no1)N1CCc2c(ncn2C)C1 (stereo not given) | 56
